According to PubChem BioAssay (NCATS):
Several values for one entry are separate records, joined by “and”; a condition that tells them apart may be missing. Equal entries are not always repeated. Results filed as inconclusive are left out. Values without a mark were called inactive. Activity calls are given as the source filed them. The call rests on the fitted dose curve; in most records, active means well fitted curve in the direction sought with a large enough effect; inconclusive means small, poorly fitted or top-dose-only effect, or another doubt; inactive means no such curve, though single readings can be large; an effect the other way counts as inactive or inconclusive.

Assays:
HEK293 = experiment: Cytotoxic Profiling of Annotated Libraries Using Quantitative High-Throughput Screening (AID 1296008); conditions: Five cell lines viability, CellTiter-Glo ATP luminescence, 48-72 h; max response: hits give low values; further: nearly all actives have a fitted effect of over 60% in size; further: potency means the concentration at half of the fitted maximal effect
Method in brief: (§1)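 Cells exposed to compounds for 48 or 72 hr at 37 degrees Celsius. Viability read as ATP-coupled luminescence with CellTiter-Glo after 10 min at room temperature.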

HaCat [1] = experiment: as above; conditions: Five cell lines viability, CellTiter-Glo ATP luminescence, 48-72 h; max response: hits give low values
Method in brief: as §1

MCC-13 = experiment: qHTS assay to identify novel small-molecules to repurpose for Merkel cell carcinoma treatment (AID 1296009); conditions: MCC and control cell lines, CellTiter-Glo viability, 72 h; series mostly up to 46 µM; further: nearly all actives have a fitted effect of over 60% in size; further: potency means the concentration at half of the fitted maximal effect
Method in brief: (§2)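 Dose-response viability screen; 72 hr exposure at 37 degree celsius; CellTiter-Glo added, 10 min room temperature, luminescence read; RLUs scaled between no-cell and DMSO wells.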

MCC-26 = experiment: as above; conditions: MCC and control cell lines, CellTiter-Glo viability, 72 h; series mostly up to 46 µM
Method in brief: as §2

MKL-1 = experiment: as above; conditions: MCC and control cell lines, CellTiter-Glo viability, 72 h; series mostly up to 46 µM
Method in brief: as §2

UISO = experiment: as above; conditions: MCC and control cell lines, CellTiter-Glo viability, 72 h; series mostly up to 46 µM
Method in brief: as §2

WaGa = experiment: as above; conditions: MCC and control cell lines, CellTiter-Glo viability, 72 h; series mostly up to 46 µM
Method in brief: as §2

NIH3T3 [2] = experiment: Cytotoxic Profiling of Annotated Libraries Using Quantitative High-Throughput Screening (AID 1296008); conditions: Five cell lines viability, CellTiter-Glo ATP luminescence, 48-72 h; max response: hits give low values; further: nearly all actives have a fitted effect of over 60% in size; further: potency means the concentration at half of the fitted maximal effect
Method in brief: as §1

MKL-2 = experiment: qHTS assay to identify novel small-molecules to repurpose for Merkel cell carcinoma treatment (AID 1296009); conditions: MCC and control cell lines, CellTiter-Glo viability, 72 h; series mostly up to 46 µM; further: nearly all actives have a fitted effect of over 60% in size; further: potency means the concentration at half of the fitted maximal effect
Method in brief: as §2

CRL-7250 = normal cell line; experiment: Cytotoxic Profiling of Annotated Libraries Using Quantitative High-Throughput Screening (AID 1296008); conditions: Five cell lines viability, CellTiter-Glo ATP luminescence, 48-72 h; max response: hits give low values; further: nearly all actives have a fitted effect of over 60% in size; further: potency means the concentration at half of the fitted maximal effect
Method in brief: as §1

KB-3-1 = experiment: as above; conditions: Five cell lines viability, CellTiter-Glo ATP luminescence, 48-72 h; max response: hits give low values
Method in brief: as §1

HEK293T = experiment: qHTS assay to identify novel small-molecules to repurpose for Merkel cell carcinoma treatment (AID 1296009); conditions: MCC and control cell lines, CellTiter-Glo viability, 72 h; at 44.8 µM (top of the series) unless noted; further: nearly all actives have a fitted effect of over 60% in size; further: potency means the concentration at half of the fitted maximal effect
Method in brief: as §2

HACAT [3] = experiment: as above; conditions: MCC and control cell lines, CellTiter-Glo viability, 72 h; at 44.8 µM (top of the series) unless noted
Method in brief: as §2

C33A = experiment: Primary qHTS to identify gynecologic anti-cancer compounds using libraries of approved drugs and bioactive compounds (AID 1345084); conditions: Gynecologic cancer cell panel viability, ATPlite luminescence, 48 h; series mostly up to 57.5 µM; further: nearly all actives have a fitted effect of over 55% in size
Method in brief: (§3)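 Luminescence from the ATPlite ATP-monitoring reagent indicates viable cell number; lower signal means cytotoxicity. Cells received compound 16 h after seeding and were exposed for 48 h across five concentrations.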

CAOV3 = experiment: as above; conditions: Gynecologic cancer cell panel viability, ATPlite luminescence, 48 h; series mostly up to 57.5 µM
Method in brief: as §3

CASKI = experiment: as above; conditions: Gynecologic cancer cell panel viability, ATPlite luminescence, 48 h; series mostly up to 57.5 µM
Method in brief: as §3

NIH3T3 [4] = experiment: qHTS assay to identify novel small-molecules to repurpose for Merkel cell carcinoma treatment (AID 1296009); conditions: MCC and control cell lines, CellTiter-Glo viability, 72 h; series mostly up to 44.8 µM; further: nearly all actives have a fitted effect of over 60% in size; further: potency means the concentration at half of the fitted maximal effect
Method in brief: as §2
On the % scale 0 is the no-effect control and ±100 the full control effect.

Q: Which results are given for CNc1nc(-c2ccc3c(N)n[nH]c3c2)cc(N2C[C@@H](C(=O)NC3CCCCC3)CC[C@@H]2C)n1?
A: Potency (HEK293): 7.43 µM (active); max response (HaCat [1]): -5.08%; Potency (MCC-13): inactive; Potency (MCC-26): inactive; Potency (MKL-1): inactive; Potency (UISO): inactive; Potency (WaGa): inactive

Q: For Cc1cccc(-c2[nH]c(C(C)(C)C)nc2-c2ccc3c(c2)OCO3)n1, which Potency (HEK293) is on record?
A: 4.18 µM (active)

Q: And the max response (HaCat [1])?
A: -21.5%

Q: What about the Potency (NIH3T3 [2]) of the same molecule?
A: 7.43 µM (active)

Q: What about the Potency (MKL-1) of the same molecule?
A: 3.72 µM (active)

Q: And the Potency (MKL-2)?
A: 0.743 µM (active)

Q: And the Potency (UISO)?
A: 1.32 µM (active)

Q: And the Potency (WaGa)?
A: 2.64 µM (active)

Q: How did the max response (CRL-7250) turn out when O=C(c1ccc(C=Cc2n[nH]c3ccccc23)cc1)N1CCNCC1 was run?
A: -12.3%

Q: What about the Potency (KB-3-1) of the same molecule?
A: 9.35 µM (active)

Q: And the Potency (NIH3T3 [2])?
A: 2.35 µM (active)

Q: And the Potency (MCC-13)?
A: inactive

Q: And the Potency (MKL-2)?
A: inactive

Q: With COc1cc2nccc(Oc3ccc(NC(=O)Nc4ccc(F)cc4F)c(F)c3)c2cc1OC as the molecule, how does the max response (CRL-7250) read?
A: -18.7%

Q: What about the Potency (MCC-13) of the same molecule?
A: inactive

Q: What about the Potency (MCC-26) of the same molecule?
A: inactive

Q: And the Potency (MKL-2)?
A: inactive

Q: And the Potency (UISO)?
A: inactive

Q: And the Potency (WaGa)?
A: inactive

Q: Which results are given for CC(C)n1c(C=C[C@H](O)C[C@H](O)CC(=O)O)c(-c2ccc(F)cc2)c2ccccc21?
A: Potency (CRL-7250): 2.64 µM (active); Potency (KB-3-1): 11.8 µM (active); Potency (NIH3T3 [2]): 16.6 µM (active); Potency (MCC-26): 20.9 µM (active); Potency (MKL-2): 7.43 µM (active); Potency (UISO): 10.5 µM (active); Potency (WaGa): 18.7 µM (active)

Q: Oc1cc(O)cc(C=Cc2ccc(O)c(O)c2)c1 was tested. Which outcome (HEK293) did it give?
A: inactive

Q: And the max response (HaCat [1])?
A: -2.98%

Q: And the max response (KB-3-1)?
A: -8.49%

Q: What about the max response (NIH3T3 [2]) of the same molecule?
A: 3.17%

Q: What about the outcome (HEK293T) of the same molecule?
A: inactive

Q: And the Potency (MCC-13)?
A: inactive

Q: What about the Potency (MCC-26) of the same molecule?
A: inactive

Q: And the Potency (WaGa)?
A: 18.7 µM (active)

Q: Which max response (HEK293) does the source give for N=C1SC(=Cc2ccc(-c3ccc4c(c3)C(=O)NC4=O)o2)C(=O)N1c1ccc(Br)cc1 here?
A: 1.89%

Q: And the outcome (HaCat [1])?
A: inactive

Q: And the outcome (KB-3-1)?
A: inactive

Q: And the max response (NIH3T3 [2])?
A: 1.79%

Q: And the outcome (HACAT [3])?
A: inactive

Q: And the Potency (MCC-13)?
A: inactive

Q: What about the Potency (MCC-26) of the same molecule?
A: inactive

Q: What about the Potency (MKL-1) of the same molecule?
A: inactive

Q: What about the Potency (UISO) of the same molecule?
A: inactive

Q: And the Potency (WaGa)?
A: inactive

Q: With CC(C)N(CCCNC(=O)Nc1ccc(C(C)(C)C)cc1)C[C@H]1O[C@@H](n2cc(Br)c3c(N)ncnc32)[C@H](O)[C@H]1O as the molecule, how does the Potency (HEK293) read?
A: 18.7 µM (active)

Q: What about the max response (HaCat [1]) of the same molecule?
A: -6.68%

Q: And the Potency (KB-3-1)?
A: 26.4 µM (active)

Q: What about the Potency (MCC-13) of the same molecule?
A: inactive

Q: And the Potency (MCC-26)?
A: inactive

Q: And the Potency (MKL-1)?
A: inactive

Q: And the Potency (MKL-2)?
A: inactive

Q: And the Potency (WaGa)?
A: inactive

Q: What does the source list for CC(C)(O)CC(=O)NCCn1ccc2ncnc(Nc3ccc(Oc4cccc(C(F)(F)F)c4)c(Cl)c3)c21?
A: Potency (HEK293): 16.6 µM (active); Potency (HaCat [1]): 372 nM (active) and 3.66 µM (active); Potency (MCC-13): inactive; Potency (MCC-26): inactive; Potency (MKL-1): inactive; Potency (MKL-2): inactive; Potency (UISO): inactive; Potency (WaGa): inactive; Potency (C33A): inactive

Q: Which results are given for CCC[C@H](Nc1nc(-c2ccc(NC(=O)NCC)c(OC)c2)ncc1C)c1cccnc1?
A: max response (HEK293): -101%; Potency (KB-3-1): 0.0047 µM (active); max response (NIH3T3 [2]): -76.8%; Potency (MCC-13): 46.9 nM (active); Potency (MKL-2): 0.0187 µM (active)

Q: Which Potency (HEK293) does the source give for O=C(Nc1cccc2c(=O)cc(-c3nn[nH]n3)oc12)c1ccc(OCCCCc2ccccc2)cc1 here?
A: 18.7 µM (active)

Q: And the outcome (HaCat [1])?
A: inactive

Q: What about the max response (KB-3-1) of the same molecule?
A: -16.8%

Q: And the max response (NIH3T3 [2])?
A: -4.19%

Q: What about the outcome (HACAT [3]) of the same molecule?
A: inactive

Q: What about the Potency (MCC-13) of the same molecule?
A: inactive

Q: What about the Potency (MCC-26) of the same molecule?
A: inactive

Q: And the Potency (MKL-1)?
A: inactive

Q: And the Potency (WaGa)?
A: inactive

Q: And the Potency (C33A)?
A: inactive

Q: And the Potency (CAOV3)?
A: inactive

Q: What about the Potency (CASKI) of the same molecule?
A: inactive

Q: Which results are given for Cc1ccc(C(=O)N(CCCN)[C@@H](c2oc3cc(Cl)ccc3c(=O)c2Cc2ccccc2)C(C)C)cc1?
A: max response (CRL-7250): -26.7%; Potency (KB-3-1): 0.0008 µM (active); Potency (MCC-13): 8.3 nM (active); Potency (MKL-1): inactive; Potency (MKL-2): 8.33 µM (active); Potency (WaGa): inactive

Q: Which results are given for CN[C@@H]1CN(c2ccc3c(=O)c(C(=O)O)cn(-c4nccs4)c3n2)C[C@@H]1OC?
A: Potency (HEK293): 1.29 µM (active); Potency (HaCat [1]): 6.45 µM (active); Potency (NIH3T3 [2]): 0.512 µM (active); Potency (MCC-26): inactive; Potency (MKL-1): 1.82 µM (active); Potency (MKL-2): 3.23 µM (active); Potency (WaGa): 1.15 µM (active)

Q: Which Potency (HEK293) does the source give for CN(C)N=Nc1nc[nH]c1C(N)=O here?
A: 3.72 µM (active)

Q: And the Potency (HaCat [1])?
A: 18.7 µM (active)

Q: What about the Potency (KB-3-1) of the same molecule?
A: 4.69 µM (active)

Q: What about the max response (NIH3T3 [2]) of the same molecule?
A: -2.97%

Q: What about the Potency (MCC-13) of the same molecule?
A: inactive

Q: What about the Potency (MCC-26) of the same molecule?
A: inactive

Q: What about the Potency (MKL-1) of the same molecule?
A: inactive

Q: What about the Potency (UISO) of the same molecule?
A: inactive

Q: What does the source list for Cc1ccc(NC(=O)Nc2cc(C(F)(F)F)ccc2F)cc1Nc1ccc2c(c1)NC(=O)C2=Cc1ccc[nH]1?
A: Potency (HEK293): 11.8 µM (active); Potency (KB-3-1): 9.35 µM (active); Potency (NIH3T3 [2]): 16.6 µM (active); Potency (MKL-2): inactive; Potency (UISO): 18.7 µM (active)

Q: With CCN(CCO)CCCOc1ccc2c(Nc3cc(CC(=O)Nc4cccc(F)c4)[nH]n3)ncnc2c1 as the molecule, how does the max response (CRL-7250) read?
A: -19.9%

Q: What about the max response (KB-3-1) of the same molecule?
A: -29.8%

Q: What about the max response (NIH3T3 [2]) of the same molecule?
A: -28.4%

Q: And the Potency (MCC-13)?
A: inactive

Q: And the Potency (MCC-26)?
A: inactive

Q: What about the Potency (UISO) of the same molecule?
A: inactive

Q: And the Potency (C33A)?
A: inactive

Q: What about the Potency (CAOV3) of the same molecule?
A: inactive

Q: How did the Potency (CRL-7250) turn out when CN(C)CCN(C)C(=O)c1ccc(NC(=O)Nc2ccc(-c3nc(N4CCOCC4)c4ccn(CC(F)(F)F)c4n3)cc2)cc1 was run?
A: 0.0662 µM (active)

Q: And the Potency (KB-3-1)?
A: 0.0015 µM (active)

Q: What about the Potency (NIH3T3 [2]) of the same molecule?
A: 0.059 µM (active)

Q: What about the Potency (MCC-13) of the same molecule?
A: inactive

Q: What about the Potency (UISO) of the same molecule?
A: 0.105 µM (active)

Q: What does the source list for CO[C@H]1O[C@@H]2O[C@@]3(C)CC[C@@H]4[C@@H](C)CC[C@@H]([C@H]1C)[C@@]24OO3?
A: max response (HaCat [1]): -9.33%; outcome (KB-3-1): inactive; outcome (NIH3T3 [2]): inactive; Potency (MCC-13): inactive; Potency (MCC-26): inactive; Potency (MKL-1): inactive; Potency (NIH3T3 [4]): inactive; Potency (WaGa): 20.9 µM (active)
